According to ChEMBL document CHEMBL5308504, “Tm Shift (DSF) assay results for EUbOPEN Chemogenomics Library” (2023):

What was measured:
[1] = molecular target: Bromodomain-containing protein 4 (Homo sapiens) (UniProt O60885); conditions: Compound concentration 20.0 uM, Protein concentration 2.0 uM, Result type QC Liability
[2] = molecular target: T1, Transcription intermediary factor 1-alpha (Homo sapiens) (UniProt O15164); conditions: Compound concentration 20.0 uM, Protein concentration 2.0 uM, Result type QC Liability
T1 sequence (whole entry): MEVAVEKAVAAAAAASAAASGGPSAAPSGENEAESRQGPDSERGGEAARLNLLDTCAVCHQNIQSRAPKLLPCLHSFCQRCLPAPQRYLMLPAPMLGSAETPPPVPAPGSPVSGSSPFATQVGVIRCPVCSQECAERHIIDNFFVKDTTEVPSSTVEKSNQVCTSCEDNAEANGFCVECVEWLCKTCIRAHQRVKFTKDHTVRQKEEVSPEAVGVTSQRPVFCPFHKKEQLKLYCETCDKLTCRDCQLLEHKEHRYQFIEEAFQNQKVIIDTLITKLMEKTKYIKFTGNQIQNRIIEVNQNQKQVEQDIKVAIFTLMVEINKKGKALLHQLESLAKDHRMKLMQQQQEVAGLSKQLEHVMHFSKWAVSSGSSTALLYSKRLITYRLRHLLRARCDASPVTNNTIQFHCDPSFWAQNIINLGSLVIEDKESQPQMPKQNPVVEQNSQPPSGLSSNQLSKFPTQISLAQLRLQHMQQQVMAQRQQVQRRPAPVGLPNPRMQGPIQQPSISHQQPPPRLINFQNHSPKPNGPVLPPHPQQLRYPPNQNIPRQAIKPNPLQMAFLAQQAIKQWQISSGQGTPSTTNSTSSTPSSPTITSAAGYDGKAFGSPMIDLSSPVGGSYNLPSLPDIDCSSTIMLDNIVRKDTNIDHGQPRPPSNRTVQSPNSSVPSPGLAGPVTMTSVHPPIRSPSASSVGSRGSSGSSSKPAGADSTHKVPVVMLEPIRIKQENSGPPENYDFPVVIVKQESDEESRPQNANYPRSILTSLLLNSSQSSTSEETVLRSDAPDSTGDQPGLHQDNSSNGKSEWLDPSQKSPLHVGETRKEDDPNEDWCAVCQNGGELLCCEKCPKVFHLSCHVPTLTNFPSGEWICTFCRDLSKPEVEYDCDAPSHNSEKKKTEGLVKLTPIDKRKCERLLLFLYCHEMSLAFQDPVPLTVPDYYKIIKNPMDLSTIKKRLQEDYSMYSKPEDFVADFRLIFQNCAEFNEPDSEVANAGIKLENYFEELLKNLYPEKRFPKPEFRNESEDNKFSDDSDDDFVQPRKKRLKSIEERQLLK

Row | Compound | ΔTm [1] [°C] | ΔTm [2] [°C]
1 | CO[C@H]1CC[C@H](N(c2cc(F)c(Oc3ncc(Cn4nccn4)cc3C(F)(F)F)cc2C(=O)O)C(=O)[C@H]2CC[C@H](C)CC2)CC1 | 0.94 | -0.09
2 | COc1c(-c2cn(C3CCC(=O)NC3=O)nn2)csc1C(=O)N1CCCC1 (stereo not drawn) | -0.9 | -2.25
3 | CCN(C)S(=O)(=O)Nc1cccc(-c2ccc3c(NC(=O)C4CC4)n[nH]c3c2)c1 | 0.55 | -0.53
4 | O=C(O)CCC/C=C\C[C@@H]1[C@@H](/C=C/[C@@H](O)COc2cccc(C(F)(F)F)c2)[C@H](O)C[C@@H]1O | -0.49 | -0.79
5 | Cc1cc(-c2nc(-c3ccc(OC(F)(F)F)cc3)no2)nn1Cc1ccnc(N2CCN(C3CC3)CC2)c1 | 0.31 | 0.28
6 | Nc1nc(-c2nn(Cc3ccccc3F)c3ncccc23)ncc1C1CC1 | 1.11 | 0.4
7 | COc1cc(C(N)=O)ccc1Nc1ncc2c(n1)N(CCC(C)C)[C@H](C)C(=O)N2C | 6.98 | -0.48
8 | NCCCc1c(C(=O)O)[nH]c2ccc(C(=O)Nc3ccccc3)cc12 | -2.73 | -4.02
9 | Cc1ccc2c(NS(=O)(=O)c3ccccc3Cl)cccc2c1Oc1ncccc1-c1ccnc(N[C@H]2CCCNC2)n1 | 0.99 | 1.37
10 | CC(C)N(C(=O)C1CCOCC1)c1cc(F)c(Oc2ncc(Cn3nccn3)cc2C(F)(F)F)cc1C(=O)O | -3.14 | 0.13
11 | CN1C(=O)c2c(nn(Cc3ccc(-c4cccc(F)n4)cc3)c2Nc2ccccc2)N2C1=N[C@@H]1CCC[C@@H]12 | 1.34 | 0.8
12 | O=C(Nc1cccc(C(F)(F)F)c1)c1cccc(-n2cc(-c3ccco3)nn2)c1 | -12.8 | -0.66
13 | COC1(C#Cc2ccc(Cl)c(-c3ncc4c(n3)-c3sc(NC(C)=O)nc3CC4)c2)CCN(C)CC1 | -2.24 | -3.35
14 | C[C@@H]1COCCN1c1cc(=O)n2c(n1)N(Cc1cncc(Cl)c1)[C@H](C(F)(F)F)CC2 | -0.07 | -0.61
15 | CC1CNCCc2c1nc1ccnn1c2N1CC(C(=O)N2CCC(C)(C)C2)C1 (stereo not drawn) | -3.66 | 0.37
16 | CC(=O)Oc1ccc2c(c1)[C@@]1(C)CCC[C@](C)(C(=O)OC(=O)[C@@]3(C)CCC[C@]4(C)c5cc(OC(C)=O)ccc5CC[C@@H]34)[C@@H]1CC2 | -2.81 | -3.04
17 | CNC(=O)c1ccc2c(c1)ncn2-c1ccc(CC(=O)OC(C)(C)C)cc1 | -0.5 | -3.2
18 | O=C(Nc1cccc(Nc2nccc(Nc3cccc(C(F)(F)F)c3)n2)c1)C1CC1 | 1.77 | 1.03
19 | CCOc1cc(CC(=O)N[C@@H](CC(C)C)c2ccccc2N2CCCCC2)ccc1C(=O)O | -0.4 | -1.24
20 | CC(C)(C)C(=O)NCc1ccc(Cl)c(C(=O)Nc2ncc[nH]2)c1 | -0.82 | -0.67
21 | CCc1nc(-c2cccc(C)c2)c(-c2ccncc2)s1 | 0.55 | -3.01
22 | COCCN(C)c1ccc(NC(=O)/C=C(\C)c2ccc3ccccc3c2)c(C(=O)O)c1 | -1.96 | -0.91
23 | COc1cc(C(=O)NCCOCCOCCOCC(=O)N[C@H](C(=O)N2C[C@@H](O)C[C@H]2C(=O)NCc2ccc(-c3scnc3C)cc2)C(C)(C)C)ccc1Nc1ncc(C(F)(F)F)c(Oc2cccc3c2C(=O)CC3)n1 | 0.11 | 2.2
24 | CCOc1ccc(S(=O)(=O)Nc2ccc(Cl)cc2C#Cc2cnc(C(=O)O)cc2OC)c2ncccc12 | -1.6 | 0.27
25 | Cn1cncc1-c1cn(-c2cccc(C(=O)Nc3cccc(C(F)(F)F)c3)c2)nn1 | -2.66 | -0.32
26 | Cc1nc2ccccc2c(-c2ccc3c4c(ccnc24)CCO3)c1[C@H](OC(C)(C)C)C(=O)O | -1.5 | 0.24
27 | CN(C(=O)c1cnn2cccnc12)c1cc2c(cc1N1CCOCC1)C(=O)N(C[C@@H](F)C(C)(C)O)C2 | 0.93 | -2.51
28 | COc1cc(C(=O)NCCOCCOCCOCCC(=O)Nc2cccc3c2C(=O)N(C2CCC(=O)NC2=O)C3=O)ccc1Nc1ncc(C(F)(F)F)c(Oc2cccc3c2C(=O)CC3)n1 (stereo not drawn) | -4.34 | 0.52
29 | CCN(CC)C(=O)C1CN2CCc3cc(OC)c(OC)cc3C2CC1OC(C)=O (stereo not drawn) | -0.18 | 0.29
